Test results published in PubChem BioAssay (Tox21).
Values without a mark were called inactive. Results filed as inconclusive are left out. A call without a number means that no potency is given here. Calls of active or inactive are those of the source. Unless noted, the call rests on the fitted dose curve; in most records, active means well fitted curve in the direction sought with a large enough effect in the repeat runs; inconclusive means weak or mixed curves; inactive means no such curve, though single readings can be large; an effect the other way counts as inactive or inconclusive.

Tests used:
[1] = qHTS assay for small molecules that induce genotoxicity in human embryonic kidney cells expressing luciferase-tagged ATAD5 (AID 651632); further: nearly all actives have a fitted effect of over 15% in size
Summary of the method: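 A rise in luciferase signal from ATAD5-tagged HEK293T cells marks genetic stress. Cells were exposed to compounds for 16 hr at 37C, 5% CO2, then luciferase was quantified after a 30 min room-temperature incubation with Amplite.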

[2] = qHTS assay for small molecule agonists of the p53 signaling pathway - cell viability (AID 651633; calls by dose curve;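 further: p53RE-bla HCT reporter cells with a stable beta-lactamase p53 reporter; series mostly up to about 83 µM; nearly all actives have a fitted effect of over 30% in size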)
Summary of the method: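 p53RE-bla cells were treated with compound for 16 hours at 37 C. Cytotoxicity was then measured as CellTiter-Glo luminescence after 30 min at room temperature.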

[3] = qHTS assay for small molecule disruptors of the mitochondrial membrane potential - cell viability (AID 720634; calls by dose curve;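 further: human HepG2 liver cancer cells; series mostly up to about 83 µM; nearly all actives have a fitted effect of over 20% in size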)
Summary of the method: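 Cytotoxicity was quantified from ATP content by CellTiter-Glo luminescence in the same wells as the MMP dye read-out. HepG2 (2,000 cells/well) were plated overnight and exposed to compounds for 1 hr at 37 C.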

[4] = qHTS assay for small molecule disruptors of the mitochondrial membrane potential (AID 720635); further: potency means the concentration at half of the fitted maximal effect
Summary of the method: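 HepG2 cells exposed to compound 1 hr at 37C, then Mito-MPS dye 30 min. Ratio read of aggregate (540/590 nm) versus monomer (490/535 nm) fluorescence.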

[5] = qHTS assay to test for compound auto fluorescence at 535 nm (green) in HepG2 cells (AID 720675)
[6] = qHTS assay to test for compound auto fluorescence at 460 nm (blue) in HEK293 cells (AID 720678)
Summary of the method: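 HEK293 cells (2,000/well, medium with 10% dialyzed FBS) attached 4-5 hr, then exposed to compound overnight at 37C, 5% CO2. Blue fluorescence read at 405/460 nm, with triamterene as reference fluorophore.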

[7] = qHTS assay to test for compound auto fluorescence at 590 nm (red) in HEK293 cells (AID 720679)
Summary of the method: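 HEK293 cells (2,000/well, 10% dialyzed FBS) attached 4-5 hr, then dosed with compound or DMSO and incubated overnight at 37C, 5% CO2. Red fluorescence read at 540/590 nm, Rose Bengal sodium as reference fluorophore.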

[8] = qHTS assay for small molecules that induce genotoxicity in human embryonic kidney cells expressing luciferase-tagged ATAD5 - cell viability (AID 651634; calls by dose curve; further: nearly all actives have a fitted effect of over 25% in size; further: potency means the concentration at half of the fitted maximal effect)
Summary of the method: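 Cytotoxicity counter-readout: after 15.5 hr compound treatment at 37C, live-cell protease activity in ATAD5-luciferase HEK293T cells measured by CellTiter-Fluor fluorescence, 30 min development at 37C.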

[9] = qHTS assay to test for compound auto fluorescence at 590 nm (red) in HepG2 cells (AID 720674)
Summary of the method: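 Seeding: 2,000 HepG2 cells/well, MEM/10% FBS, overnight 37 C. Dosing: compound vs DMSO. Incubation: 1 hr, 37 C, 5% CO2. Read: fluorescence 540 ex/590 em, Rose Bengal sodium as red reference.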

SC1CCCC1
Potency [1]: inactive | Potency [2]: inactive | Potency [3]: inactive | Potency [4]: inactive | outcome [5]: inactive | Potency [6]: inactive | outcome [7]: inactive

CC(=O)c1c(C)c([N+](=O)[O-])c(C(C)(C)C)c([N+](=O)[O-])c1C
Potency [1]: inactive | Potency [2]: inactive | Potency [8]: inactive | Potency [4]: 54.5 µM (active) | outcome [9]: inactive | outcome [5]: inactive | Potency [6]: inactive | outcome [7]: inactive

CCN(CC)C(C)CN1c2ccccc2Sc2ccccc21 (stereo not drawn)
Potency [1]: inactive | Potency [2]: inactive | Potency [8]: inactive | Potency [4]: inactive | fluorescence, relative to Rose Bengal [9]: 0.373% [at 18.6 µM] | fluorescence, % of fluorescein control [5]: 0.0339% [at 18.6 µM] | fluorescence, % of fluorescent control [7]: -0.0946% [at 18.6 µM]

OCCC1CCCCN1 (stereo not drawn)
Potency [1]: inactive | Potency [2]: inactive | Potency [8]: inactive | Potency [3]: inactive | outcome [9]: inactive | outcome [5]: inactive | Potency [6]: inactive | outcome [7]: inactive

S=C(S)NCCNC(=S)S
Potency [1]: inactive | Potency [2]: inactive | Potency [8]: inactive | Potency [3]: inactive | outcome [5]: inactive | Potency [6]: inactive | outcome [7]: inactive

COC(=O)C(C)=O
Potency [1]: inactive | Potency [2]: inactive | Potency [8]: inactive | Potency [3]: inactive | outcome [9]: inactive | Potency [6]: inactive

CCCCc1cc2ccccc2c(OCCN(C)C)n1
Potency [1]: inactive | Potency [2]: inactive | Potency [8]: inactive | Potency [3]: inactive | fluorescence, relative to Rose Bengal [9]: 0.0286% [at 18.6 µM] | fluorescence, % of fluorescein control [5]: 0.0129% [at 18.6 µM] | fluorescence, % of triamterene [6]: 0.0451% [at 18.6 µM] | fluorescence, % of fluorescent control [7]: -0.0036% [at 18.6 µM]

COCCCCCCCCOCCC[Si](C)(O[Si](C)(C)C)O[Si](C)(C)C
Potency [1]: inactive | Potency [2]: inactive | Potency [4]: 4.86 µM (active) | outcome [9]: inactive | outcome [5]: inactive | Potency [6]: inactive | outcome [7]: inactive

c1ccc(-c2nc[nH]c2-c2ccccc2)cc1
Potency [1]: inactive | Potency [2]: inactive | Potency [3]: inactive | outcome [9]: inactive | Potency [6]: inactive | outcome [7]: inactive

CCOC(=O)C1=NN(c2ccccc2)C(=O)C1
Potency [1]: inactive | Potency [2]: inactive | Potency [8]: inactive | Potency [3]: inactive | outcome [9]: inactive | outcome [5]: inactive | Potency [6]: inactive | outcome [7]: inactive

CN1CCC(=C2c3ccccc3CCc3sccc32)CC1
Potency [1]: inactive | Potency [2]: inactive | Potency [8]: inactive | Potency [3]: inactive | outcome [9]: inactive | outcome [5]: inactive | outcome [7]: inactive

CCCCCCCCCCCCCCCCCBr
Potency [1]: inactive | Potency [2]: inactive | Potency [8]: inactive | Potency [3]: inactive | fluorescence, relative to Rose Bengal [9]: -0.244% [at 18.6 µM] | fluorescence, % of fluorescein control [5]: -0.0441% [at 18.6 µM] | fluorescence, % of triamterene [6]: 0.159% [at 18.6 µM] | fluorescence, % of fluorescent control [7]: 0.301% [at 18.6 µM]

CC(=O)/C=C/C1C(C)=CCCC1(C)C (stereo not drawn)
Potency [1]: inactive | Potency [2]: inactive | Potency [8]: inactive | outcome [9]: inactive | outcome [5]: inactive | Potency [6]: inactive | outcome [7]: inactive

CN1CCC(OC(c2ccccc2)c2ccccc2)CC1
Potency [1]: inactive | Potency [2]: inactive | Potency [8]: inactive | Potency [3]: inactive | fluorescence, relative to Rose Bengal [9]: -0.513% [at 18.6 µM] | fluorescence, % of fluorescein control [5]: -0.0945% [at 18.6 µM] | fluorescence, % of triamterene [6]: -0.105% [at 18.6 µM] | fluorescence, % of fluorescent control [7]: 0.0005% [at 18.6 µM]

NC1CCN(c2nc3c(cc2F)c(=O)c(C(=O)O)cn3-c2ccc(F)cc2F)C1 (stereo not drawn)
Potency [1]: inactive | Potency [2]: inactive | Potency [3]: inactive | Potency [4]: inactive | Potency [6]: inactive | outcome [7]: inactive

CC(C)(C)c1cc(CCC(=O)OCC(COC(=O)CCc2cc(C(C)(C)C)c(O)c(C(C)(C)C)c2)(COC(=O)CCc2cc(C(C)(C)C)c(O)c(C(C)(C)C)c2)COC(=O)CCc2cc(C(C)(C)C)c(O)c(C(C)(C)C)c2)cc(C(C)(C)C)c1O
Potency [1]: inactive | Potency [2]: inactive | Potency [8]: inactive | Potency [3]: inactive | outcome [5]: inactive | Potency [6]: inactive | outcome [7]: inactive

CCOC(=O)[C@H](CCc1ccccc1)N[C@H]1CCc2ccccc2N(CC(=O)O)C1=O
Potency [1]: inactive | Potency [2]: inactive | Potency [8]: inactive | outcome [5]: inactive | outcome [7]: inactive

CCc1nn(C2CCCCC2)c2cc(C3(C#N)CCC(C(=O)O)CC3)ccc12 (stereo not drawn)
Potency [1]: inactive | Potency [2]: inactive | Potency [8]: 27.3 µM (active) | outcome [9]: inactive | outcome [5]: inactive | Potency [6]: inactive

O=CNc1ccccc1
Potency [1]: inactive | Potency [2]: inactive | Potency [8]: inactive | Potency [4]: inactive | outcome [9]: inactive | Potency [6]: inactive | outcome [7]: inactive

CCCCC(CC)(CO)CO
Potency [1]: inactive | Potency [2]: inactive | Potency [8]: inactive | Potency [3]: inactive | outcome [9]: inactive | outcome [5]: inactive | Potency [6]: inactive | outcome [7]: inactive

Cc1cc(O)ccc1N
Potency [1]: inactive | Potency [8]: inactive | outcome [9]: inactive | outcome [7]: inactive

CCCCCOC(=O)c1ccc(O)cc1
Potency [2]: inactive | Potency [4]: 6.94 µM (active) | outcome [5]: inactive | Potency [6]: inactive | outcome [7]: inactive

CC(C(=O)O)c1ccc(-c2ccccc2)c(F)c1 (stereo not drawn)
Potency [1]: inactive | Potency [3]: inactive | outcome [9]: inactive | outcome [5]: inactive | Potency [6]: inactive | outcome [7]: inactive

CCN(CC)CCOc1ccc2c(c1)C(=O)c1cc(OCCN(CC)CC)ccc1-2
Potency [1]: inactive | Potency [8]: inactive | Potency [3]: inactive | Potency [4]: inactive | outcome [9]: inactive | outcome [5]: inactive | Potency [6]: inactive

CCCCCOC(=O)COc1cc(N2C(=O)C3=C(CCCC3)C2=O)c(F)cc1Cl
Potency [1]: inactive | Potency [3]: inactive | outcome [5]: inactive | Potency [6]: inactive | outcome [7]: inactive

Cc1nc2ccccc2n1Cc1ccc(Cl)cc1
Potency [1]: inactive | outcome [9]: inactive | outcome [5]: inactive | Potency [6]: inactive | outcome [7]: inactive

CCOc1ccc(NC(=O)CC(C)=O)cc1
Potency [1]: inactive | Potency [8]: inactive | Potency [3]: inactive | Potency [4]: inactive | outcome [9]: inactive | Potency [6]: inactive

CN(C)CC/C=C1\c2ccccc2COc2ccccc21
Potency [2]: inactive | Potency [8]: inactive | Potency [3]: inactive | outcome [9]: inactive | Potency [6]: inactive | outcome [7]: inactive

CCCCCC(CO)CCC (stereo not drawn)
Potency [1]: inactive | Potency [8]: inactive | Potency [3]: inactive | Potency [4]: inactive | outcome [9]: inactive | outcome [5]: inactive | Potency [6]: inactive | outcome [7]: inactive
